# Experimental data published in PubChem BioAssay (NCATS).
# Inconclusive results are not listed. Where a call stands in place of a potency, no number is given. Active and inactive are the calls of the source. Calls come from the whole dose curve; as a rule, active = well fitted inhibition curve with a large enough effect; inconclusive = small, poorly fitted or top-dose-only effect; inactive = flat fitted curve, though single readings scatter.
# Test: P-glycoprotein substrates identified in KB-8-5-11 adenocarcinoma cell line, qHTS therapeutic library screen (AID 1346987); note: nearly all actives have a fitted effect of over 65% in size
# Settings: KB-8-5-11 (P-gp overexpressing) viability, CellTiter-Glo, 72 h; series mostly up to 44.5 µM
# Method in brief: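 In this qHTS, P-gp-rich KB-8-5-11 cells received library compounds across a concentration range. Viability was quantified by luminescence after 72 h at 37 degree C.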
# Potency is the fitted concentration of half-maximal effect.
SMILES,Potency,outcome
C=C1C(OC(=O)/C(C)=C\C)[C@@]23CCC4[C@@](C)(CCC[C@@]4(C)C(=O)O)C2CC[C@H]1C3OC(C)=O (some centres not stated),inactive,
CN=C(N)NCCCCC/C=C(/C)CC(C)C1OC(=O)C(C)C(O)/C=C/C(C)C(O)CC(O)C(C)C(O)CCC(C)C(O)CC2(O)OC(CC(OC(=O)CC(=O)O)CC(O)CC(O)C(C)C(O)/C(C)=C/CCC1C)CC(O)C2O (configuration not stated),,inactive [at 9.29 µM]
CC[C@@H](O)C[C@@H]1C(C)=C[C@@H]2CCCC[C@@H]2[C@@]1(C)C(=O)O,inactive,
Cc1c[nH]c2nccc(Oc3c(F)cc(Nc4cc(Cl)nc(N)n4)cc3F)c12,1.3 µM (active),
COC(=O)CC(O)CC(O)/C=C/c1c(C)ccc2c1C(O)CC(C)C2 (configuration not stated),inactive,
COc1ccc([C@@H]2OC[C@H]3[C@@H]2CO[C@@H]3c2ccc(OC3OC(CO)C(O)C(O)C3O)c(OC)c2)cc1OC (some centres not stated),inactive,
CC(Oc1ccc2[nH]nc(/C=C/c3cnn(CCO)c3)c2c1)c1c(Cl)cncc1Cl (configuration not stated),1.03 µM (active),
CC(=O)O[C@@H]1[C@H](O[C@@H]2O[C@@H](CO)[C@H](O)[C@H]2O)[C@@H](O[C@@H]2O[C@@H](C)[C@H](O[C@@H]3OC[C@@H](O)[C@H](O)[C@H]3O)[C@@H](O)[C@H]2O)[C@H](OC(=O)[C@]23CCC(C)(C)C[C@H]2C2=CCC4[C@@]5(C)CC[C@H](O[C@@H]6O[C@H](C(=O)O)[C@@H](O)[C@H](O)[C@H]6O[C@@H]6O[C@H](CO)[C@H](O)[C@H](O)[C@H]6O)[C@@](C)(C=O)C5CC[C@@]4(C)[C@]2(C)CC3)O[C@@H]1C (some centres not stated),,inactive [at 9.29 µM]
CC1OC(OC2CCC3(C)C(CCC4(C)C3CC=C3C5CC(C)(C)CCC5(C(=O)OC5OC(CO)C(O)C(O)C5O)CCC34C(=O)O)C2(C)C)C(O)C(O)C1O (configuration not stated),inactive,
CC(=O)O[C@H]1C[C@@]2(C)[C@@H](CC[C@H]3[C@@]4(C)C=CC(=O)[C@@H](C)[C@@H]4[C@H](O)C(=O)[C@@]32C)/C1=C(/CCC=C(C)C)C(=O)O,inactive,
C/C(=C\C=C\C(C)C1CCC2(C)C3CCC4C(C)(C)C(=O)CCC45CC35CCC12C)C(=O)O (configuration not stated),inactive,
N[C@@]1(C(=O)O)CC[C@H]2[C@H](C(=O)O)[C@H]21,inactive,
COc1ccc(C2COc3cc(O)ccc3C2)c(O)c1 (configuration not stated),inactive,
CC1=CC(=O)C(=C(C)C)CC2C1CCC2(C)O (configuration not stated),inactive,
CC(C)=CCC/C(C)=C/Cc1ccc(O)c(C2OC(=O)c3cc(C(=O)O)cc(O)c32)c1O (configuration not stated),inactive,
C=CC1C(OC2OC(CO)C(O)C(O)C2O)OC=C2C(=O)N3C(C(=O)O)Cc4c([nH]c5ccccc45)C3CC21 (configuration not stated),inactive,
COc1ccc(CNC(=O)c2sc3nc(C)cc(C)c3c2N)cc1,inactive,
CC1OC(OC2C(C)OC(OC3C(O)C(CO)OC(O[C@H]4CC[C@@]5(C)C(CC[C@]6(C)C5CC=C5C7[C@@H](C)[C@H](C)CC[C@]7(C(=O)O)CC[C@]56C(=O)O)C4(C)C)C3O)C(O)C2O)C(O)C(O)C1O (some centres not stated),,inactive [at 9.29 µM]
C/C=C1\[C@H](O[C@@H]2O[C@H](CO)[C@@H](O)[C@H](O)[C@H]2O)OC=C2C(=O)OCCc3ccc(O)c(c3)Oc3ccc(cc3)CCOC(=O)C[C@H]21,inactive,
CC(C)c1c2cc(-c3ccnc(NC4CCC(NC5CCOCC5)CC4)n3)ccc2nn1C (configuration not stated),1.84 µM (active),
C#CCN(Cc1cc2c(=O)[nH]c(C)nc2cc1Br)c1ccc(C(=O)NCc2cccnc2)cc1,0.259 µM (active),
COc1cc(O)c2c(c1)C1=C[C@H](O)[C@@H](O)C[C@]1(C)OC2=O,inactive,
CC1(C)CCCC2(C)C=C(C(=O)O)C(O)CC12 (configuration not stated),inactive,
C=CC(C)(C)c1[nH]c2ccccc2c1C[C@@H]1NC(=O)[C@H](Cc2c[nH]c3ccccc23)NC1=O,inactive,
C=CC1(C)CC(OC(=O)/C(C)=C\COC(C)=O)C(C(=C)C(=O)O)C(O)C1C(=C)CO (configuration not stated),inactive,
COC(=O)CCC(=O)OC[C@]1(C)CCC[C@@]2(C)C3CC[C@]4(C)C=CC3(CCC12)C4 (some centres not stated),inactive,
CC1(C)CC[C@]2(C(=O)O[C@@H]3O[C@H](CO[C@@H]4O[C@H](CO)[C@@H](O)[C@H](O)[C@H]4O[C@@H]4O[C@H](CO)[C@H](O)[C@H](O)[C@H]4O)[C@@H](O)[C@H](O[C@@H]4O[C@H](CO)[C@@H](O)[C@H](O)[C@H]4O)[C@H]3O)CC[C@]3(C)C(=CCC4[C@@]5(C)CC[C@H](O[C@@H]6OC[C@@H](O)[C@H](O)[C@H]6O)[C@@](C)(C(=O)O)C5CC[C@]43C)[C@@H]2C1 (some centres not stated),,inactive [at 9.29 µM]
